The source of these data is the supplement of paper PMC6279402.

Where a name gives a salt, the structure may show the parent alone. ± gives the standard deviation of the averaged measurements.

The test system of the assay is A549. The assay can be described thus: relative viability (normalised to negative control = 1, bortezomib = 0) (fraction); higher = less cytotoxic. To be noted: inflammatory serum-free RHB-A with cytokines + LPS, 5 d + 24 h CellTiter-Blue. How it is done: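 A549 KRAS-mutant NSCLC cells, pre-treated 5 µM GSK126 or vehicle (DMSO), were seeded at 250 cells/well in 384-well plates in serum-free RHB-A medium with inflammatory cytokines/LPS and treated with Selleck kinase inhibitor and NCI oncology compounds at 30 or 300 nM in triplicate, refreshed at 48 h. Viability was read by CellTiter-Blue after 5 d plus 24 h and normalised per plate with cellHTS2 (mean of bortezomib positive control = 0, mean of negative control = 1).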
For orientation: The colour change of resazurin is a common sign of viable cells or microbes.

[1] abbreviates: compound 30 nM, GSK126 pretreatment: 5 uM GSK126.
Setting [2] is: compound 30 nM, GSK126 pretreatment: none (vehicle).
The mark [3] stands for this setting: compound 300 nM, GSK126 pretreatment: 5 uM GSK126.
Where [4] appears, read: compound 300 nM, GSK126 pretreatment: none (vehicle).

With `CO[C@H]1C[C@@H]2CC[C@@H](C)[C@@](O)(O2)C(=O)C(=O)N2CCCC[C@H]2C(=O)O[C@H]([C@H](C)C[C@@H]2CC[C@@H](OP(C)(C)=O)[C@H](OC)C2)CC(=O)[C@H](C)/C=C(\C)[C@@H](O)[C@@H](OC)C(=O)[C@H](C)C[C@H](C)/C=C/C=C/C=C/1C` [Deforolimus(MK-8669)], the relative viability under setting [1] was 0.574 ± 0.039, the relative viability under setting [2] worked out at 0.591 ± 0.02, the relative viability under setting [3] is 0.548 ± 0.03 and the relative viability under setting [4] is 0.523 ± 0.041.

As to `O=C(NOC[C@H](O)CO)c1ccc(F)c(F)c1Nc1ccc(I)cc1F`, the relative viability stood at 0.213 ± 0.035 under setting [1], 0.291 ± 0.011 under setting [2], 0.108 ± 0.017 under setting [3] and 0.112 ± 0.0091 under setting [4].

As to `COc1cc2/c(=N/c3ccc(Br)cc3F)nc[nH]c2cc1OCC1CCN(C)CC1` [Vandetanib], the relative viability came out at 0.923 ± 0.1 under setting [1], 0.924 ± 0.083 under setting [2], 0.742 ± 0.12 under setting [3] and 0.705 ± 0.044 under setting [4].

As to `C=CC(=O)Nc1cccc(Oc2nc(Nc3ccc(N4CCN(C)CC4)cc3OC)ncc2Cl)c1`, the relative viability under setting [1] came to 0.978 ± 0.051, the relative viability under setting [2] came to 0.897 ± 0.034, the relative viability under setting [3] was 0.782 ± 0.086 and the relative viability under setting [4] amounted to 0.87 ± 0.095.

Take `CC[C@]1(O)C[C@H]2CN(CCc3c([nH]c4ccccc34)[C@@](C(=O)OC)(c3cc4c(cc3OC)N(C=O)[C@H]3[C@@](O)(C(=O)OC)[C@H](OC(C)=O)[C@]5(CC)C=CCN6CC[C@]43[C@@H]65)C2)C1` [Vincristine sulfate]: the relative viability was 0.453 ± 0.072 under setting [1], 0.289 ± 0.031 under setting [2], 0.388 ± 0.035 under setting [3] and 0.303 ± 0.014 under setting [4].

For the compound `COc1cc2c(Oc3ccc4[nH]c(C)cc4c3F)ncnc2cc1OCCCN1CCCC1` [Cediranib(AZD2171)], the relative viability is 0.943 ± 0.053 under setting [1], 0.968 ± 0.019 under setting [2], 0.981 ± 0.11 under setting [3] and 0.996 ± 0.051 under setting [4].

For the compound `CC1(C)CNc2cc(NC(=O)c3cccnc3NCc3ccncc3)ccc21` [Motesanib Diphosphate], the relative viability turned out to be 0.917 ± 0.035 under setting [1], 0.864 ± 0.062 under setting [2], 0.937 ± 0.14 under setting [3] and 0.918 ± 0.06 under setting [4].

`FC(F)c1nc2ccccc2n1-c1nc(N2CCOCC2)nc(N2CCOCC2)n1`: the relative viability is, setting by setting: under setting [1], 0.684 ± 0.12; under setting [2], 0.738 ± 0.044; under setting [3], 0.321 ± 0.1; under setting [4], 0.395 ± 0.033.

As to `N#CC(=C(/N)Sc1ccccc1N)/C(C#N)=C(/N)Sc1ccccc1N`, the relative viability by setting is: under setting [1], 0.835 ± 0.084; under setting [2], 0.825 ± 0.11; under setting [3], 0.61 ± 0.084; under setting [4], 0.684 ± 0.12.

As to `Cc1cn(-c2cc(NC(=O)c3ccc(C)c(Nc4nccc(-c5cccnc5)n4)c3)cc(C(F)(F)F)c2)cn1` [Nilotinib], the relative viability worked out at 1.02 ± 0.13 under setting [1], 0.993 ± 0.089 under setting [2], 1.14 ± 0.17 under setting [3] and 1.07 ± 0.069 under setting [4].
